# Assay results from the supplement of paper PMC8728848.
# Shown is part of a subset that was picked to be rich in the strongest signals.
# B1: ArathEULS3 TAP (Arabidopsis thaliana) (protein)
# chain: IDENLYFQGGSMDEKTTGWRGGHVVEGLAGELEQLRARLEHHPQGQREPGGGGSLEITSLYKKAGFMEHHHQHHRHHQRDDGEDDRQSFGVPPPHVDAPPQPHGLYQSQPHFDPYAPTPQAPAPYRSETQFEPHAPPPYRSEPYFETPAPPPSFGHVSHVGHQSPNESYPPEHHRYGGYQQPSNSLLESHGDHSGVTHVAHHSSNQPQSSSGVYHKPDENRLPDNLAGLAGRATVKVYSKAEPNYNLTIRDGKVILAPADPSDEAQHWYKDEKYSTKVKDADGHPCFALVNKATGEAMKHSVGATHPVHLIRYVPDKLDESVLWTESKDFGDGYRTIRMVNNTRLNVDAYHGDSKSGGVRDGTTIVLWDWNKGDNQLWKIFPF
# Experiments:
# Experiment in all cases: glycan array binding signal (z-score within array); higher = stronger binding
# Conditions in all cases: glycan notation: IUPAC condensed, linker removed
# [1] = target: Fuc(a1-2)Gal(b1-3)GlcNAc
# Outline: (§1)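 Negative Z-scores can be read as non-binding. The Z-score is calculated within each array and then averaged across arrays of one protein sequence at different concentrations or buffers and across linkers. Arrays, 3228 in all, were curated from the Consortium for Functional Glycomics database and kept only where the protein sequence was available.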
# [2] = target: Fuc(a1-2)Gal(b1-3)GlcNAc(b1-3)Gal(b1-4)Glc
# Outline: as §1
# [3] = target: Fuc(a1-2)Gal(b1-4)GlcNAc(b1-3)Gal(b1-4)GlcNAc(b1-2)Man(a1-3)[Fuc(a1-2)Gal(b1-4)GlcNAc(b1-3)Gal(b1-4)GlcNAc(b1-2)Man(a1-6)]Man(b1-4)GlcNAc(b1-4)GlcNAc
# Outline: as §1
# [4] = target: Fuc(a1-2)Gal(b1-4)[Fuc(a1-3)]GlcNAc(b1-2)Man(a1-3)[Fuc(a1-2)Gal(b1-4)[Fuc(a1-3)]GlcNAc(b1-2)Man(a1-6)]Man(b1-4)GlcNAc(b1-4)[Fuc(a1-6)]GlcNAc
# Outline: as §1
# [5] = target: Fuc(a1-2)Gal(b1-4)[Fuc(a1-3)]GlcNAc(b1-3)Gal(b1-4)[Fuc(a1-3)]GlcNAc
# Outline: as §1
# [6] = target: Fuc(a1-2)Gal(b1-4)[Fuc(a1-3)]GlcNAc(b1-3)GalNAc
# Outline: as §1
# [7] = target: Fuc(a1-2)Gal6S(b1-3)GlcNAc6S
# Outline: as §1
# [8] = target: Fuc(a1-2)Gal6S(b1-4)Glc
# Outline: as §1
# [9] = target: Fuc(a1-2)[Gal(a1-3)]Gal(b1-4)GlcNAc(b1-2)Man(a1-3)[Fuc(a1-2)[Gal(a1-3)]Gal(b1-4)GlcNAc(b1-2)Man(a1-6)]Man(b1-4)GlcNAc(b1-4)GlcNAc
# Outline: as §1
# [10] = target: Fuc(a1-2)[GalNAc(a1-3)]Gal(b1-4)GlcNAc(b1-2)Man
# Outline: as §1
# [11] = target: Fuc(a1-3)[Gal(b1-4)]GlcNAc(b1-2)Man(a1-3)[Fuc(a1-3)[Gal(b1-4)]GlcNAc(b1-2)Man(a1-6)]Man(b1-4)GlcNAc(b1-4)GlcNAc
# Outline: as §1
# [12] = target: Fuc(a1-3)[Gal(b1-4)]GlcNAc6S
# Outline: as §1
# [13] = target: Fuc(a1-3)[Gal3S(b1-4)]GlcNAc6S
# Outline: as §1
# [14] = target: Gal(a1-3)Gal
# Outline: as §1
# [15] = target: Gal(a1-3)Gal(b1-3)GlcNAc(b1-3)GalNAc
# Outline: as §1
# [16] = target: Gal(a1-3)GalNAc
# Outline: as §1
# [17] = target: Gal(a1-3)[Gal(a1-4)]Gal(b1-4)GlcNAc
# Outline: as §1
# [18] = target: Gal(b1-3)GalNAc(b1-3)Gal(a1-4)Gal(b1-4)Glc
# Outline: as §1
# [19] = target: Gal(b1-3)GlcNAc(a1-6)Gal(b1-4)GlcNAc
# Outline: as §1
# [20] = target: Gal(b1-3)[Fuc(a1-4)]GlcNAc(b1-3)Gal(b1-3)[Fuc(a1-4)]GlcNAc
# Outline: as §1
# [21] = target: Gal(b1-4)GlcNAc(b1-2)[Gal(b1-4)GlcNAc(b1-6)]Man(a1-6)[Gal(b1-4)GlcNAc(b1-2)Man(a1-3)]Man(b1-4)GlcNAc(b1-4)[Fuc(a1-6)]GlcNAc
# Outline: as §1
# [22] = target: Gal(b1-4)GlcNAc(b1-3)Gal(b1-3)GlcNAc
# Outline: as §1
# [23] = target: Gal(b1-4)GlcNAc(b1-3)Gal(b1-4)Glc
# Outline: as §1
# [24] = target: Gal(b1-4)GlcNAc(b1-3)Gal(b1-4)GlcNAc(b1-3)Gal(b1-4)GlcNAc
# Outline: as §1
# [25] = target: Gal(b1-4)GlcNAc(b1-6)Gal(b1-4)GlcNAc
# Outline: as §1
# [26] = target: Gal(b1-4)GlcNAc(b1-6)GalNAc
# Outline: as §1
# [27] = target: Gal3S(b1-3)GlcNAc
# Outline: as §1
# [28] = target: Gal3S(b1-4)Glc
# Outline: as §1
# [29] = target: Gal3S4S(b1-4)GlcNAc
# Outline: as §1
# [30] = target: Gal4S(b1-4)GlcNAc
# Outline: as §1
# [31] = target: GlcA(b1-3)GlcNAc
# Outline: as §1
# [32] = target: GlcNAc(a1-4)Gal(b1-4)GlcNAc(b1-3)Gal(b1-4)GlcNAc(b1-3)Gal(b1-4)GlcNAc
# Outline: as §1
# [33] = target: GlcNAc(b1-2)Man(a1-3)[GlcNAc(b1-2)Man(a1-6)]Man(b1-4)GlcNAc(b1-4)[Fuc(a1-6)]GlcNAc
# Outline: as §1
# [34] = target: GlcNAc(b1-2)[GlcNAc(b1-4)]Man(a1-3)[GlcNAc(b1-4)][GlcNAc(b1-2)[GlcNAc(b1-6)]Man(a1-6)]Man(b1-4)GlcNAc(b1-4)[Fuc(a1-6)]GlcNAc
# Outline: as §1
# [35] = target: GlcNAc(b1-3)Gal(b1-4)GlcNAc
# Outline: as §1
# [36] = target: GlcNAc(b1-3)Gal(b1-4)GlcNAc(b1-2)Man(a1-3)[GlcNAc(b1-3)Gal(b1-4)GlcNAc(b1-2)Man(a1-6)]Man(b1-4)GlcNAc(b1-4)GlcNAc
# Outline: as §1
binder,measurement,setting,value
B1,glycan array binding signal (z-score),[1],0.613
same,glycan array binding signal (z-score),[2],-0.174
same,glycan array binding signal (z-score),[3],2.35
same,glycan array binding signal (z-score),[4],1.46
same,glycan array binding signal (z-score),[5],0.109
same,glycan array binding signal (z-score),[6],-0.688
same,glycan array binding signal (z-score),[7],-0.204
same,glycan array binding signal (z-score),[8],1.85
same,glycan array binding signal (z-score),[9],-0.837
same,glycan array binding signal (z-score),[10],0.256
same,glycan array binding signal (z-score),[11],-0.853
same,glycan array binding signal (z-score),[12],2.6
same,glycan array binding signal (z-score),[13],0.828
same,glycan array binding signal (z-score),[14],3.3
same,glycan array binding signal (z-score),[15],0.549
same,glycan array binding signal (z-score),[16],-0.474
same,glycan array binding signal (z-score),[17],2.15
same,glycan array binding signal (z-score),[18],0.136
same,glycan array binding signal (z-score),[19],-0.499
same,glycan array binding signal (z-score),[20],-0.335
same,glycan array binding signal (z-score),[21],0.941
same,glycan array binding signal (z-score),[22],-0.688
same,glycan array binding signal (z-score),[23],-0.967
same,glycan array binding signal (z-score),[24],0.391
same,glycan array binding signal (z-score),[25],1.18
same,glycan array binding signal (z-score),[26],1.1
same,glycan array binding signal (z-score),[27],-0.162
same,glycan array binding signal (z-score),[28],0.159
same,glycan array binding signal (z-score),[29],4.33
same,glycan array binding signal (z-score),[30],0.737
same,glycan array binding signal (z-score),[31],-0.1
same,glycan array binding signal (z-score),[32],0.236
same,glycan array binding signal (z-score),[33],-0.928
same,glycan array binding signal (z-score),[34],-0.659
same,glycan array binding signal (z-score),[35],-0.59
same,glycan array binding signal (z-score),[36],-0.107
